Hits are enriched below; roughly 2.8% of the tested compounds scored in any of these assays.
Pol eta inh = qHTS for Inhibitors of Polymerase Eta. DNA polymerase eta (Homo sapiens), Q9Y253. recombinant Pol eta, fluorescent DNA replication assay. Potency, µM (series often up to 114 µM), most hits filed as inhibitors. 1.2% of 390,000 active
Target sequence (Q9Y253 whole entry, looked up): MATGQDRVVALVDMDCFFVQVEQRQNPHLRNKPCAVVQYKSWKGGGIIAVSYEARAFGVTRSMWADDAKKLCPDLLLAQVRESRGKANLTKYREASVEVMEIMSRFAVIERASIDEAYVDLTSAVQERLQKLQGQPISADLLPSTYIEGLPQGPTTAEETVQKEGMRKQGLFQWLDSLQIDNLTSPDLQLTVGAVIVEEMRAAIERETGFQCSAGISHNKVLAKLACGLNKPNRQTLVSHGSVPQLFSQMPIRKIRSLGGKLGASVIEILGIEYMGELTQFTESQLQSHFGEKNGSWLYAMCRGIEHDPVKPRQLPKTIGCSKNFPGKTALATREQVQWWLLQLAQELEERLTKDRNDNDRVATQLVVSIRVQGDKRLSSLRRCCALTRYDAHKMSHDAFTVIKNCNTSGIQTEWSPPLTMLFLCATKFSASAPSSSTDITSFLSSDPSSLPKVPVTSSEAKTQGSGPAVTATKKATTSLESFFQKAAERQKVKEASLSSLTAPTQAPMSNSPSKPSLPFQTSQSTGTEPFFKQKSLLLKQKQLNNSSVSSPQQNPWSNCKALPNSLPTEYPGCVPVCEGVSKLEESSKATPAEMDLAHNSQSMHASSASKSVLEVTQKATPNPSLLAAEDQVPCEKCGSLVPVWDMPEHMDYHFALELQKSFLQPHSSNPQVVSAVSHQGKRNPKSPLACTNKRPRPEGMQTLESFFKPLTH
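Pol eta at 10 nM preincubated with compounds 15 min at room temperature; reaction started with fluorescent substrate (50 nM final) and read kinetically at 0 and 10 min.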
Pol kappa inh = qHTS for Inhibitors of Polymerase Kappa; DNA polymerase kappa (Homo sapiens), Q9UBT6; purified Pol kappa, fluorescent DNA synthesis assay, 10 min; Potency, µM (series often up to 107 µM), usual class: inhibitors; 0.53% of 400,000 active; AID 588579, 2011
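Here, compound and 10 nM enzyme are combined for 15 min at room temperature; adding 50 nM substrate (final) starts DNA synthesis, tracked by fluorescence at 0 and 10 min against buffer-only wells.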
PI5P4K alpha inh = qHTS for Inhibitors of phosphatidylinositol 5-phosphate 4-kinase (PI5P4K). PI5P4Kalpha enzyme, ADP-Glo luminescence, 60 min; stronger effect = lower value. Phosphatidylinositol 5-phosphate 4-kinase type-2 alpha (Homo sapiens), P48426. max response, %. 1.2% of 330,000 active; active means max response of -50% or lower; inconclusive means between -30% and -50%; inactive means -30% or higher; further: value at the top dose of about 77 µM
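Controls without substrate or without enzyme flank wells where PI5P4Kalpha converts substrate using 5 microM ATP (final). Incubation lasts 60 minutes at room temperature; ADP formed is read by ADP-Glo luminescence.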
POLB inh = qHTS Assay for Inhibitors of DNA Polymerase Beta; 1.3% of 340,000 active; Pol beta primer extension/strand displacement, fluorescence kinetic; Potency, µM (doses to about 114 µM), most hits filed as inhibitors; AID 485314, 2010; P06746
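Reaction started by 50 nM substrate onto compound-treated Pol beta (10 nM, 15 min preincubation, room temperature); plates read at 0 min and 10 min. Normalized concentration-effect data fitted by four-parameter Hill equation.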
Pol iota inh = qHTS for Inhibitors of Polymerase Iota | AID 588590, 2011 | Pol iota fluorescent replication assay, 10 min | DNA polymerase iota (Homo sapiens), Q9UNA4 | 1% of 390,000 active | Potency, µM (doses to about 115 µM), actives largely listed as inhibitors
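Pol iota at 10 nM preincubated 15 min with compounds at room temperature; reaction started with fluorescent substrate, 50 nM final. Fluorescence read kinetically at 0 and 10 min; buffer-only wells as negative control.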
PI4K2A block = qHTS for small molecular inhibitors of PI4K2A. purified PI4K2A, ADP-Glo luminescence, 1 h; stronger effect = lower value. activity change, negative = inhibition, % at 76.9 µM. 0.13% of 420,000 active. AID 1346378, 2018; in the data active means activity change below about -50%; inconclusive means mostly about -30% to -49%
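In this quantitative HTS, ADP production by PI4K2A was quantified luminescently after 1 h at ambient temperature; 100 microM adenosine served as plate-quality control.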
Hits are given with their value. Unless noted, the call rests on the fitted dose curve; in most records, active means well fitted inhibition curve with a large enough effect; inconclusive means small, poorly fitted or top-dose-only effect, or another doubt; inactive means no such curve, though single readings can be large or run the other way.

What do the screens show for `C#CCOCCOCCOCCNc1nc(N2CCN(C(=O)[C@H]([C@@H](C)CC)n3cc(CCC(=O)O)nn3)CC2)nc(N2CCN(C(=O)[C@H](CCCCN)n3cc(CC(C)O)nn3)CC2)n1` (stereo partly drawn)?
Pol eta inh: inactive; Pol kappa inh: inactive; PI5P4K alpha inh: -70; Pol iota inh: inactive; PI4K2A block: inactive

What do the screens show for `CCCCCNC(=O)c1ccc2c(=O)[nH]c3c(C(=O)NCC4CCCO4)sc(=S)n3c2c1` (stereo not drawn)?
Pol eta inh: 25.1µM; Pol kappa inh: inactive; PI5P4K alpha inh: inactive; POLB inh: inactive; Pol iota inh: inactive; PI4K2A block: inactive

How did O=C(O)/C=C/C(=O)Nc1ccc(Cc2ccc(NC(=O)/C=C/C(=O)O)cc2)cc1 do in these assays?
Pol eta inh: inactive; Pol kappa inh: inactive; PI5P4K alpha inh: inconclusive; POLB inh: inactive; Pol iota inh: inactive; PI4K2A block: inactive

How did Cc1cc(N2CCC(C)CC2)nc2ccc(NC(=O)Cc3c(F)cccc3Cl)cc12 do in these assays?
Pol eta inh: inactive; Pol kappa inh: inactive; POLB inh: inactive; Pol iota inh: inconclusive; PI4K2A block: inactive

How did CCc1cccc(C)c1NC(=O)C1CCN(S(=O)(=O)c2cccc3nonc23)CC1 do in these assays?
Pol eta inh: inactive; Pol kappa inh: inconclusive; POLB inh: inconclusive; Pol iota inh: 89µM; PI4K2A block: inactive

Results for Cc1cc2c(n1-c1ccc(C(=O)O)cc1)CCCCC2 ?
POLB inh: 2.5µM

How did CC(C)(C)CC(C)(C)N=C1Nc2ccc(Cl)cc2NC12C[C@H]1CCC(=O)N3CC[C@@H](C2)[C@@H]13 (stereo partly drawn) do in these assays?
Pol kappa inh: inactive; Pol iota inh: inactive

How did Nc1c(N2CCOCC2)cc(Cl)c2nonc12 do in these assays?
Pol eta inh: inactive; Pol kappa inh: inactive; POLB inh: inactive; Pol iota inh: 3.5µM; PI4K2A block: -62

Results for CC1CCCC(C)N1/N=C/c1ccc(O)c(O)c1 (stereo not drawn) ?
Pol eta inh: inconclusive; Pol kappa inh: 40µM; PI5P4K alpha inh: inconclusive; POLB inh: 2.2µM; Pol iota inh: inconclusive; PI4K2A block: inactive

Results for CCc1cc2ccc(OC)cc2nc1SCC(=O)N1CCN(C(=O)c2ccco2)CC1 ?
Pol eta inh: inactive; Pol kappa inh: inactive; PI5P4K alpha inh: inactive; POLB inh: inactive; Pol iota inh: inactive; PI4K2A block: inactive

How did O=C(O)c1cccnc1SCC(=O)N1CCCc2ccccc21 do in these assays?
Pol eta inh: 20µM; Pol kappa inh: inactive; PI5P4K alpha inh: inactive; POLB inh: inconclusive; Pol iota inh: inconclusive; PI4K2A block: inactive

What do the screens show for `Cc1ccc(-c2nc3c4cnn(-c5cc(Cl)ccc5Cl)c4ncn3n2)cc1`?
Pol kappa inh: inactive; POLB inh: inactive; Pol iota inh: inactive; PI4K2A block: inactive

How did C#CCOCCOCCOCCNc1nc(N2CCN(C(=O)[C@H](CCCCN)n3cc([C@@H](N)C(C)CC)nn3)CC2)nc(N2CCN(C(=O)[C@H](Cc3cc4ccccc4[nH]3)n3cc([C@@H](N)CC(C)C)nn3)CC2)n1 (stereo partly drawn) do in these assays?
Pol eta inh: inactive; Pol kappa inh: inactive; PI5P4K alpha inh: -57; POLB inh: inactive; Pol iota inh: inactive; PI4K2A block: inactive

What do the screens show for `CCCCOc1ccc(S(=O)(=O)NC(=O)C2(C)CCN2C(=O)Cc2ccccc2Cl)cc1` (stereo not drawn)?
PI5P4K alpha inh: inactive; PI4K2A block: inactive

What do the screens show for `O=c1c2c([N+](=O)[O-])cc([N+](=O)[O-])cc2sn1Cc1ccccc1`?
Pol eta inh: inactive; Pol kappa inh: inactive; PI5P4K alpha inh: -80; POLB inh: inactive; Pol iota inh: inactive; PI4K2A block: inactive

How did CCn1c(SCC(=O)N/N=C/C=C/c2ccco2)nnc1-c1ccccc1 do in these assays?
Pol eta inh: inconclusive; Pol kappa inh: 79µM; PI5P4K alpha inh: inconclusive; POLB inh: 40µM; Pol iota inh: 56µM; PI4K2A block: inconclusive

How did O=C(O)CS(=O)(=O)c1ccc(Oc2ccc(S(=O)(=O)CC(=O)O)cc2)cc1 do in these assays?
Pol eta inh: inactive; Pol kappa inh: inactive; POLB inh: inactive; Pol iota inh: inactive; PI4K2A block: inactive

Results for Cc1ccc(-c2cc(C(=O)NCc3cnn(C)c3)c3cc(Br)ccc3n2)cc1 ?
Pol eta inh: 79µM; Pol kappa inh: inactive; PI5P4K alpha inh: inactive; POLB inh: inactive; Pol iota inh: inactive; PI4K2A block: inactive

What do the screens show for `O=C1N/C(=N/S(=O)(=O)c2ccccc2)S/C1=C/c1cccnc1`?
Pol eta inh: inconclusive; Pol kappa inh: inactive; PI5P4K alpha inh: -57; POLB inh: inactive; Pol iota inh: inconclusive; PI4K2A block: inactive

How did O=C(/C=C/c1ccccc1Cl)c1cccnc1 do in these assays?
Pol eta inh: inactive; Pol kappa inh: inactive; PI5P4K alpha inh: inactive; POLB inh: inactive; Pol iota inh: 40µM; PI4K2A block: inactive

What do the screens show for `O=C1NC(c2cccc(Br)c2)=N/C1=C\c1ccco1`?
Pol eta inh: inactive; Pol kappa inh: inactive; PI5P4K alpha inh: inconclusive; POLB inh: 45µM; Pol iota inh: 25µM; PI4K2A block: inactive

How did O=c1cc(CSc2nc3ccccc3c(=O)[nH]2)c2ccc(O)cc2o1 do in these assays?
Pol eta inh: 40µM; Pol kappa inh: inconclusive; PI5P4K alpha inh: inactive; POLB inh: inactive; Pol iota inh: inconclusive; PI4K2A block: inactive

Results for Cc1cc2nc(-c3ccc(SCc4ccccn4)nc3)[nH]c2cc1C ?
Pol eta inh: inactive; Pol kappa inh: inactive; PI5P4K alpha inh: inactive; POLB inh: inconclusive; Pol iota inh: 45µM; PI4K2A block: inactive

What do the screens show for `COc1cccc(/C=N/Nc2ccc(S(=O)(=O)O)cc2)c1O`?
Pol eta inh: inactive; Pol kappa inh: inactive; POLB inh: 13µM; Pol iota inh: inactive; PI4K2A block: inactive

Results for CC(=O)Nc1ccc(Sc2ccc([N+](=O)[O-])o2)cc1 ?
Pol eta inh: 31.6µM; Pol kappa inh: inactive; PI5P4K alpha inh: inactive; Pol iota inh: inconclusive; PI4K2A block: inactive

Results for O=C(c1ccco1)N1CCN(Cc2ccc(Cl)cc2)CC1 ?
Pol eta inh: inactive; Pol kappa inh: inactive; PI5P4K alpha inh: inactive; POLB inh: inactive; Pol iota inh: inactive; PI4K2A block: -65

What do the screens show for `C#CCOCCOCCOCCNc1nc(N2CCN(C(=O)[C@H](CCCCN)n3cc(CN)nn3)CC2)nc(N2CCN(C(=O)[C@H](CCCCN)n3cc([C@@H](N)CC(N)=O)nn3)CC2)n1`?
Pol eta inh: inactive; Pol kappa inh: inactive; PI5P4K alpha inh: inactive; Pol iota inh: 8.9µM; PI4K2A block: inactive

Results for Cc1cc(C)nc(SCC(=O)Nc2ccccc2[N+](=O)[O-])n1 ?
Pol eta inh: inactive; Pol kappa inh: inactive; POLB inh: inactive; Pol iota inh: inactive; PI4K2A block: inactive

What do the screens show for `CC(C)c1nnc(NC(=O)Cc2cccs2)s1`?
Pol eta inh: inactive; Pol kappa inh: inactive; PI5P4K alpha inh: inactive; POLB inh: inactive; Pol iota inh: inactive; PI4K2A block: inactive

How did Oc1c(Br)cc(Br)cc1/C=N/n1c(-c2ccccc2)n[nH]c1=S do in these assays?
Pol eta inh: inactive; Pol kappa inh: inactive; PI5P4K alpha inh: -54.1; POLB inh: inactive; Pol iota inh: inactive; PI4K2A block: inactive

How did O=C1C(Nc2ccccc2)=C/C(=N/S(=O)(=O)c2cccs2)c2ccccc21 do in these assays?
Pol eta inh: inconclusive; Pol kappa inh: inactive; PI5P4K alpha inh: inactive; POLB inh: inactive; Pol iota inh: inconclusive; PI4K2A block: inconclusive

Compound activity: PubChem BioAssay, National Center for Advancing Translational Sciences (NCATS)
